Source: PubChem BioAssay (Broad Institute)
Only a selection was taken, and hits are over-represented in it overall.
miR-122 inh: raises miR-122 sensor activity in Huh7 cells; Huh7 psiCHECK-miR122 Renilla luciferase sensor, 48 h; activation, % at 12.5 µM; actives 0.14% (n = 340,000); AID 623901;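 active means mean activation of 30% or more, with every replicate also reaching 30%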;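 further: 0% = median of neutral control wells and 100% = median of positive control wells; higher luciferase signal means stronger suppression of miR-122 activity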
* = called active by the depositor.

SMILES | miR-122 inh
C[C@@H]1CN([C@@H](C)CO)C(=O)Cc2cc(NC(=O)C3CCCCC3)ccc2O[C@H]1CN(C)Cc1ccc(-c2ccccc2)cc1 | 33*
COc1ccc(OC)c(C(c2nnnn2C2CCCC2)N2CCN(c3ccccc3F)CC2)c1 (stereo not given) | -99
COCC(=O)Nc1ccc2c(c1)C(=O)N(C)C[C@H](OC)[C@@H](C)CN(C(=O)COC)[C@H](C)CO2 | -6
COc1ccc(S(=O)(=O)N(C)C[C@H]2Oc3ccc(NC(=O)Nc4ccc(F)cc4)cc3C(=O)N([C@H](C)CO)C[C@H]2C)cc1 | -101
CCCNC(=O)Nc1ccc2c(c1)C(=O)N(C)[C@@H]1CC[C@H](CC(=O)NCC3CCCCC3)O[C@H]1CO2 | 33*
C[C@@H]1CN([C@@H](C)CO)C(=O)c2cccc(NC(=O)C3CCCCC3)c2O[C@H]1CN(C)Cc1ccc(C(=O)Nc2ccccc2N)cc1 | -3
C[C@H](CO)N1C[C@H](C)[C@@H](CN(C)Cc2ccc(Cl)c(Cl)c2)Oc2c(NC(=O)c3ccncc3)cccc2C1=O | -106
Cc1ccc(S(=O)(=O)N(C)C[C@H]2Oc3cc(-c4cccc(F)c4)ccc3S(=O)(=O)N([C@H](C)CO)C[C@@H]2C)cc1 | 3
COc1ccc(-c2cnc3c(c2)C(=O)N([C@@H](C)CO)C[C@H](C)[C@H](CN(C)Cc2ccccn2)O3)cc1 | 4
CCC(=O)N(C)C[C@H]1Oc2cc(-c3cccnc3)ccc2S(=O)(=O)N([C@@H](C)CO)C[C@H]1C | 2
C[C@H](CO)N1C[C@H](C)[C@H](CN(C)C(=O)Nc2ccc(F)cc2)Oc2cc(-c3ccncc3)ccc2S1(=O)=O | 7
C/C=C/c1cnc2c(c1)C(=O)N([C@H](C)CO)C[C@@H](C)[C@H](CN(C)C(=O)Nc1cccc(OC)c1)O2 | 5
Cc1nnc(NC(=O)CSc2nc(C(C)C)nc3sc(C)c(C)c23)s1 | 55*
CCCCCCNS(=O)(=O)c1ccc(Cl)s1 | -209
S=C(NCCc1ccccc1)Nc1ccc(Cl)cc1Cl | -95
CCNC(=O)Nc1ccc2c(c1)C(=O)N(C)[C@H]1CC[C@H](CC(=O)Nc3ccccc3F)O[C@@H]1CO2 | 53*
CC(C(=O)OCC(=O)Nc1ncc(Cl)cc1Cl)N1C(=O)c2ccccc2C1=O (stereo not given) | 36*
COc1ccccc1-c1ccc2c(c1)O[C@H](CN(C)C(=O)Nc1ccccc1)[C@H](C)CN([C@H](C)CO)S2(=O)=O | -97
C[C@H]1CN([C@@H](C)CO)C(=O)c2cccc(NC(=O)C3CCCCC3)c2O[C@@H]1CN(C)Cc1ccc(C(F)(F)F)cc1 | -94
C[C@@H]1CN([C@@H](C)CO)S(=O)(=O)c2ccc(-c3cncnc3)cc2O[C@H]1CN(C)Cc1ccccc1 | 0
O=S(=O)(C/C(=C/CO)S(=O)(=O)c1ccccc1)c1ccccc1 | 72*
Cc1cc(S(=O)(=O)NCC(c2ccccc2)c2ccccc2)ccc1-n1cnnn1 | -125
C[C@H]1CN([C@@H](C)CO)C(=O)c2cc(-c3ccc(C(=O)N(C)C)cc3)cnc2O[C@H]1CN(C)C(=O)c1cccnc1 | 6
C[C@@H]1CN([C@@H](C)CO)C(=O)c2cc(C3=CCCC3)cnc2O[C@H]1CN(C)C(=O)C1CCCCC1 | -6
COc1cccc(NS(=O)(=O)c2c(C)cc(C)cc2C)c1 | -399
SMILES | miR-122 inh
CCCN1C[C@H](C)[C@@H](OC)CN(C)C(=O)c2ccc(NS(C)(=O)=O)cc2OC[C@H]1C | -1
COc1ccc(C#Cc2cnc3c(c2)C(=O)N([C@H](C)CO)C[C@H](C)[C@H](CN(C)C)O3)cc1OC | 10
CCS(=O)(=O)Nc1ccc2c(c1)C(=O)N(C)C[C@@H](OC)[C@H](C)CN(CC1CCCC1)[C@H](C)CO2 | 38*
C[C@H]1CN([C@@H](C)CO)C(=O)Cc2cc(NS(=O)(=O)c3ccc(F)cc3)ccc2O[C@H]1CN(C)Cc1ccc(C(=O)Nc2ccccc2N)cc1 | -114
COc1ccc(S(=O)(=O)N(C)C[C@@H]2Oc3cc(-c4cccc(F)c4)ccc3S(=O)(=O)N([C@H](C)CO)C[C@H]2C)cc1 | 39*
Cc1ccc(-c2ccc3c(c2)O[C@H](CN(C)Cc2cncnc2)[C@H](C)CN([C@@H](C)CO)S3(=O)=O)cc1 | 57*
C[C@@H]1CN([C@H](C)CO)C(=O)c2cc(-c3ccc(C#N)cc3)cnc2O[C@@H]1CN(C)CC1CCOCC1 | 4
Cc1ccc(S(=O)(=O)N(C)C[C@H]2Oc3cc(C#CC4CCCC4)ccc3S(=O)(=O)N([C@H](C)CO)C[C@H]2C)cc1 | -79
COc1ccc(C#Cc2cnc3c(c2)C(=O)N([C@@H](C)CO)C[C@H](C)[C@H](CN(C)CC2CCOCC2)O3)cc1 | 3
CCC(=O)N(C)C[C@H]1Oc2ncc(C#Cc3ccc(OC)cc3)cc2C(=O)N([C@@H](C)CO)C[C@@H]1C | 6
C[C@@H]1CN([C@@H](C)CO)C(=O)c2cc(-c3ccccc3)cnc2O[C@@H]1CN(C)C(=O)c1cccnc1 | 1
CC(C)CC#Cc1cnc2c(c1)C(=O)N([C@H](C)CO)C[C@H](C)[C@H](CN(C)Cc1ccc(F)cc1)O2 | 1
COc1ccccc1-c1cnc2c(c1)C(=O)N([C@H](C)CO)C[C@@H](C)[C@H](CN(C)C(=O)c1ccccc1)O2 | -8
C[C@H](O)C#Cc1cnc2c(c1)C(=O)N([C@H](C)CO)C[C@H](C)[C@H](CN(C)C(=O)CN(C)C)O2 | 8
COc1ccccc1-[n+]1c(C)cc(/C=C2\Sc3ccccc3N2C)cc1C | 69*
COc1ccc(NC(=O)Nc2ccc3c(c2)C(=O)N([C@@H](C)CO)C[C@H](C)[C@H](CN(C)Cc2ccc(C(F)(F)F)cc2)O3)cc1 | -150
O=C(NC1CCCC1)C(c1ccccc1)N(Cc1ccc2c(c1)OCO2)C(=O)Cc1cccs1 (stereo not given) | -90
C[C@@H]1CN([C@@H](C)CO)C(=O)c2cc(NC(=O)NC3CCCCC3)ccc2O[C@@H]1CN(C)C(=O)Nc1ccc2c(c1)OCO2 | 32*
C[C@@H]1CN([C@@H](C)CO)S(=O)(=O)c2ccc(-c3cncnc3)cc2O[C@@H]1CN(C)Cc1ccccc1 | -2
C[C@@H]1CN([C@@H](C)CO)C(=O)c2cc(/C=C/c3ccccc3)cnc2O[C@@H]1CN(C)C(=O)c1cccc(F)c1 | 7
COCC#Cc1ccc2c(c1)O[C@H](CN(C)Cc1cncnc1)[C@H](C)CN([C@@H](C)CO)S2(=O)=O | -1
Cc1ccsc1/C=N/n1c(-c2ccco2)n[nH]c1=S | 39*
C[C@H](CO)N1C[C@H](C)[C@H](CN(C)CC2CCOCC2)Oc2cc(C#C[C@@H](C)O)ccc2S1(=O)=O | 3
CCC(=O)N(C)C[C@@H]1Oc2ncc(C#CC3(O)CCCC3)cc2C(=O)N([C@H](C)CO)C[C@H]1C | -5
C[C@H]1CN([C@@H](C)CO)S(=O)(=O)c2ccc(-c3ccc(C(=O)N(C)C)cc3)cc2O[C@@H]1CN(C)C(=O)C1CCOCC1 | -9
SMILES | miR-122 inh
CC(C)C#Cc1ccc2c(c1)O[C@@H](CN(C)CC1CCCC1)[C@H](C)CN([C@H](C)CO)S2(=O)=O | -2
C[C@H](CO)N1C[C@H](C)[C@H](CN(C)C(=O)Cc2ccccn2)Oc2cc(C#C[C@@H](C)O)ccc2S1(=O)=O | 6
COc1ccccc1-c1ccc2c(c1)O[C@H](CN(C)S(=O)(=O)c1ccc(C)cc1)[C@H](C)CN([C@H](C)CO)S2(=O)=O | -55
O=S(=O)(c1ccc(Cl)cc1)N1CCC2(CC1)OCCN2S(=O)(=O)c1cccs1 | -135
O=C(Nc1ccc(F)cc1)N1CCCCN2[C@H](CO)[C@@H](c3ccc(C#Cc4ccccc4)cc3)[C@H]2C1 | 34*
COc1ccc(-c2ccc3c(c2)O[C@H](CN(C)C(=O)c2ccccc2F)[C@H](C)CN([C@H](C)CO)S3(=O)=O)cc1 | 4
CC(=O)N1c2c(cc(Br)cc2S(=O)(=O)NCC2COc3ccccc3O2)CC1C (stereo not given) | -120
C[C@@H]1CN([C@H](C)CO)C(=O)c2cc(C#CC3(O)CCCC3)cnc2O[C@H]1CN(C)S(=O)(=O)c1cccc(F)c1 | 6
C[C@@H]1CN([C@@H](C)CO)C(=O)c2cc(C#CC3(O)CCCC3)cnc2O[C@H]1CN(C)Cc1cncnc1 | -1
CCCNC(=O)Nc1ccc2c(c1)OC[C@H](C)N(C)C[C@H](C)[C@H](OC)CN(C)C2=O | -1
